CYP2C19 act = increases human CYP2C19 enzyme activity | P33261 | activation factor at 5 µM | recombinant CYP2C19, luciferin-H EGE luminescence; hits give high values; 0 = fully inhibited enzyme, 1 = untreated enzyme | 96,000 tested, under 10 active | AID 1025;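 active = activation factor of at least 2 at 5 µM in the primary screen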
DAT uptake mod = modulates human dopamine transporter uptake under cocaine | AID 449768 | LLC-PK1 hDAT cells, [14C]-dopamine uptake with cocaine IC80; actives deviate in either direction | B-score at 10 µM | Q01959 | 110,000 tested, 1.3% active;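 active = Z score or B-score, a plate-position-corrected score, falls beyond the plate's 99.7% confidence bounds, in either direction; inactive = both scores lie inside the 99.7% bounds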
CYP2C9 act = activators of human CYP2C9; P11712; recombinant CYP2C9, luciferin-H conversion, luminescence; hits give high values; factor 1 = untreated enzyme, 0 = blocked; activation factor at 5 µM; 96,000 tested, 1.4% active; AID 1024;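 active = activation factor of 2 or more for CYP2C9 at a 5 µM dose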
Target sequence (P11712 whole entry, looked up): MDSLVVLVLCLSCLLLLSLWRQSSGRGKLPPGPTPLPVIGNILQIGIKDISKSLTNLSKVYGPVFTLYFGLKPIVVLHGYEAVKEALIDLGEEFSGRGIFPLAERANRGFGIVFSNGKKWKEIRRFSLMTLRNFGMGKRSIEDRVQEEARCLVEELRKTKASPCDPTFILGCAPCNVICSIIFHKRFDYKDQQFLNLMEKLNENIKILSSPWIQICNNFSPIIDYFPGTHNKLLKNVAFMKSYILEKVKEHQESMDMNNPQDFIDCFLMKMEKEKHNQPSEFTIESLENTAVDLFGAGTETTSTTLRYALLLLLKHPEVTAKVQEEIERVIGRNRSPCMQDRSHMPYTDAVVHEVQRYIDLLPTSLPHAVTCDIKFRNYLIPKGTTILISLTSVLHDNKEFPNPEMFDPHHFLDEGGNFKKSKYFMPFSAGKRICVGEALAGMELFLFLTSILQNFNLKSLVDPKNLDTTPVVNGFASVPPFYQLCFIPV
CYP2C19 inh = inhibitors of human CYP2C19; P33261; CYP2C19 Supersomes, luciferin-H EGE luminescence, 30 min; inhibition, % at 5 µM; 96,000 tested, 21% active;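 active = CYP2C19 inhibition above a set limit at 5 µM in the primary screen, cut at about 50% in these data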
CYP2C9 inh = human CYP2C9 inhibition; P11712; AID 777; CYP2C9 Supersomes, luciferin-H conversion, luminescence; 96,000 tested, 20% active; inhibition, % at 5 µM;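 active = blocking of liver enzyme CYP2C9 beyond about 50% at 5 µM, limit read from the data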
D1 allo mod = allosterically modulates the human D1 dopamine receptor | HEK293 D1, CRE-luciferase, dopamine EC30 potentiation; actives deviate in either direction | AID 641 | P21728 | B-score at 10 µM | 58,000 tested, 5.9% active;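 active = luminescence count or its row- and column-corrected plate score outside the 99.7% band of the plate's sample wells, on either side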
Hits are given with their value; n = inactive; x = no result given. Shown are actives, neighbours in structure and some others; about 28% of the full set was active somewhere.

SMILES	CYP2C19 act	DAT uptake mod	CYP2C9 act	CYP2C19 inh	CYP2C9 inh	D1 allo mod
O/N=C/c1ccc(OCC(O)COc2ccc(/C=N/O)cc2)cc1	n	n	n	n	n	n
COC(=O)C1=C(C)OC(N)=C(C#N)C1c1ccc(OC)c(OC)c1OC (stereo not drawn)	n	n	n	58	54	x
COc1ccc(-c2nnc(SCC(=O)OC3CCCCC3)o2)cc1OC	n	n	n	n	n	n
O=C(C1CCCO1)N1CCN(Cc2c(O)ccc3ccccc23)CC1 (stereo not drawn)	n	n	n	n	n	x
O=C(NCC1CC1)c1cc(-c2ccccc2)nn1CC1CC(c2cccc([N+](=O)[O-])c2)=NO1 (stereo not drawn)	x	n	x	x	x	x
Cc1c(C(=O)N2CCCCCC2)oc2ccccc12	n	n	n	91	n	n
CCc1[nH]nc2c1C1(CCN(C(=O)OCc3ccccc3)CC1)C(C#N)=C(N)O2	x	n	x	x	x	n
CNc1oc(-c2cccs2)nc1C#N	n	x	n	n	n	x
CCOC(=O)C1=C(N)Oc2cc(C)oc(=O)c2C1c1cccnc1 (stereo not drawn)	n	n	n	60	63	n
Oc1ccccc1C(=S)N1CCCCCC1	n	n	n	52	n	n
Cc1ccccc1OCCCC(=O)Nc1ccc(Br)cc1	n	n	n	n	n	x
Cc1cccc(-n2cnc(C(=O)NC3CCCCCC3)c2)n1	n	n	n	n	n	x
O=C(NCc1ccco1)c1cc(-c2cccnc2)nc2ccccc12	n	n	n	n	70	n
CCOC(=O)CCCCC(=O)c1[nH]c(=O)[nH]c1CSc1nc(-c2ccccc2)c(C#N)c(=O)[nH]1	n	n	n	n	86	n
CSc1nsc(SC)c1C(=O)NCCNS(=O)(=O)c1ccc(C)cc1	n	n	n	n	n	n
O=C1C2C3C=CC(C3)C2C(=O)N1/N=C/c1cc(Br)cc([N+](=O)[O-])c1O (stereo not drawn)	n	-2.8	n	n	n	x
Cc1cccc(NC(=O)CS(=O)(=O)c2cn(C)c3ccccc23)c1	n	n	n	56	n	n
O=C(NCCN1CCOCC1)c1cnn2c(-c3ccccc3)cc(-c3ccccc3)nc12	n	n	n	57	n	x
CCOCCOC(=O)c1cccc(NC(=O)OCC)c1	n	n	n	71	63	n
O=C(O)c1cc([N+](=O)[O-])ccc1NCCCc1ccccc1	x	n	x	x	x	x
Cc1ccc(C(=O)NCCCN2CCOCC2)cc1N1CCCC1=O	n	n	n	n	n	n
O=C1C2C3c4ccccc4C(c4ccccc43)C2C(=O)N1c1cccc2cccnc12 (stereo not drawn)	n	n	n	n	n	x
O=C(OC1CSc2nc3ccccc3n2C1)c1ccco1 (stereo not drawn)	n	n	n	n	n	n
O=C(NC1CCCCC1)c1cc(-c2ccco2)on1	n	x	2.8	n	n	n
CC1=C(C(=O)OCCOC(C)C)C(c2cccnc2)C2=C(CCCC2=O)N1 (stereo not drawn)	n	n	n	70.0	55.7	n
O=C(CN1C(=O)C2CC=C(Cl)CC2C1=O)NCc1ccccc1 (stereo not drawn)	n	n	n	n	n	n
Cc1ccc(-c2noc(CCCC(=O)Nc3cccnc3)n2)cc1	n	n	n	n	n	n
COc1ccccc1NC(=O)CCN1CCCCCC1	n	n	n	n	n	n
COc1ccc(NC(=O)Nc2ccc(N3CCCC3=O)cc2)cc1OC	n	n	n	n	n	n
CCOc1ccccc1C(=O)N1c2ccccc2Sc2ccccc21	n	n	n	87	98	x
